For 39 molecules, Potency results are on record in PubChem BioAssay (Tox21).

Inconclusive results are not listed. A call without a number means that no potency is given here. Active and inactive are the calls of the source. Calls follow the shape of the dose curve; as a rule, active = well fitted curve in the direction sought with a large enough effect in the repeat runs; inconclusive = weak or mixed curves; inactive = no such curve, though single readings can be large; an effect the other way counts as inactive or inconclusive.

The first assay is described as follows: qHTS assay to identify small molecule antagonists of the TGF-beta/Smad signaling pathway - cell viability counter screen (AID 1346824). Also: nearly all actives have a fitted effect of over 50% in size. To be noted: SBE-bla HEK293T viability, CellTiter-Glo luminescence; series mostly up to 76.8 µM. Put shortly: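 SBE-bla HEK 293T cells, incubated overnight, then compound plus 0.25 ng/mL TGF-beta1 (stock added) for 5 hr at 37 C. Viability was read in the same wells by CellTiter-Glo luminescence after 30 min at room temperature.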
In general terms: Quantitative high-throughput screening tests each substance at several concentrations.
In the case of `O=Cc1ccccc1C=O`, the Potency result was “inactive”.
Same read-out and setting: next, `C=C[Si](OCCOC)(OCCOC)OCCOC`: “inactive”.
As for `C=C[C@@]1(C)CC(=O)[C@]2(O)[C@@]3(C)[C@@H](O)CCC(C)(C)[C@@H]3[C@H](O)[C@H](OC(C)=O)[C@@]2(C)O1`, the Potency entry was “inactive”.
Consider `C[C@]12CC[C@@H]3c4ccc(O)cc4CC[C@H]3[C@@H]1CC[C@@H]2O`, for which the Potency result is “inactive”.
For the molecule `OC[C@@H](O)[C@@H](O[C@@H]1O[C@H](CO)[C@H](O)[C@H](O)[C@H]1O)[C@H](O)[C@@H](O)CO`, the Potency result is “inactive”.
Consider `NCCN`, for which the Potency entry is “inactive”.
Same read-out and setting: next, `O=C1OC2(c3ccccc31)c1cc(I)c(O)c(I)c1Oc1c2cc(I)c(O)c1I`: “inactive”; `CC(=O)O[C@]1(C(C)=O)CC[C@H]2[C@@H]3C=C(Cl)C4=CC(=O)CC[C@]4(C)[C@H]3CC[C@@]21C`: “inactive”.
For `O=C(CCCN1CCC(O)(c2ccc(Cl)cc2)CC1)c1ccc(F)cc1`, the Potency entry is “inactive”.
As for `CCOC(=O)C(C)Oc1ccc(Oc2cnc3cc(Cl)ccc3n2)cc1` (stereo unspecified), the Potency result is “inactive”.
Turning to `O=C(O)CCCCCCCCCCCC(=O)O`, the Potency entry is “inactive”.
As to `Cc1ccc(C(C)(C)C)c(O)c1`, the Potency entry was “inactive”.
For the molecule `CC(C)(C)c1cccc(C(C)(C)C)c1O`, the Potency result was “inactive”.
`CCC/C=C/C=O`: the Potency result was “inactive”.
Still for that read-out and setting: next, `OC[C@H]1O[C@@H]2O[C@H]3[C@H](O)[C@@H](O)[C@@H](O[C@H]4[C@H](O)[C@@H](O)[C@@H](O[C@H]5[C@H](O)[C@@H](O)[C@@H](O[C@H]6[C@H](O)[C@@H](O)[C@@H](O[C@H]7[C@H](O)[C@@H](O)[C@@H](O[C@H]1[C@H](O)[C@H]2O)O[C@@H]7CO)O[C@@H]6CO)O[C@@H]5CO)O[C@@H]4CO)O[C@@H]3CO`: “inactive”.
Regarding `CN(C)CCCN1c2ccccc2Sc2ccc(Cl)cc21`, the Potency result was “inactive”.
`Cc1ccc(C)c(O)c1`: the Potency entry was “inactive”.
On the same count and under the same terms, next, `COC(=O)CC(=O)OC`: “inactive”.
Still for that read-out and setting: next, `Nc1ccc(O)c(N)c1`: “inactive”.
For the molecule `NCCS(=O)(=O)O`, the Potency entry is “inactive”.
Turning to `C[C@]12CC[C@@H]3c4ccc(O)cc4CC[C@H]3[C@@H]1CC[C@H]2O`, the Potency entry is “inactive”.
With `c1ccc2ncccc2c1`, the Potency result is “inactive”.
Consider `O=C(O)c1cc(=O)[nH]c(=O)[nH]1`, for which the Potency entry is “inactive”.
In the case of `COCCOCCOCCO`, the Potency entry is “inactive”.
For the molecule `CCCCCCCC/C=C\CCCCCCCC(=O)O`, the Potency result was “inactive”.
With `COc1cc([C@H]2Oc3cc([C@H]4Oc5cc(O)cc(O)c5C(=O)[C@@H]4O)ccc3O[C@@H]2CO)ccc1O`, the Potency result was “inactive”.
Still for that read-out and setting: next, `C=CCCCCCCCCCC`: “inactive”.
For `CC/C=C\C/C=C\C/C=C\CCCCCCCC(=O)O`, the Potency result is “inactive”.
For the molecule `CCC(=O)O[C@H]1[C@H](O[C@@H]2[C@@H](C)[C@H](O[C@H]3C[C@@](C)(OC)[C@@H](O)[C@H](C)O3)[C@@H](C)C(=O)O[C@H](CC)[C@@](C)(O)[C@H](O)[C@@H](C)C(=O)[C@H](C)C[C@@]2(C)O)O[C@H](C)C[C@@H]1N(C)C`, the Potency result is “inactive”.
Regarding `[O-]/[N+](=N\O)c1ccccc1`, the Potency result was “inactive”.
Turning to `Cc1cccc(Nc2ccccc2C(=O)O)c1C`, the Potency result is “inactive”.
As for `CC1(C)NC(=O)N(c2ccc([N+](=O)[O-])c(C(F)(F)F)c2)C1=O`, the Potency entry was “inactive”.
Regarding `CC(=O)OC(C)C`, the Potency result is “inactive”.
For the molecule `COC(=O)c1ccc(C)cc1`, the Potency entry is “inactive”.
As to `CCCCCCCCCCC(CO)CCCCCCCC` (stereo unspecified), the Potency entry is “inactive”.
On to `CC(=O)O[C@]1(C(C)=O)CC[C@H]2[C@@H]3C=C(C)C4=CC(=O)CC[C@]4(C)[C@H]3CC[C@@]21C`, for which the Potency entry was “inactive”.
For `Oc1c(Cl)ccc(Cl)c1Cl`, the Potency result is “inactive”.

Another assay can be described thus: qHTS assay to identify small molecule agonists of the TGF-beta/Smad signaling pathway - cell viability counter screen (AID 1346829). Also: top concentration of the series differs between compounds; nearly all actives have a fitted effect of over 45% in size. The note with it: SBE-bla HEK293T viability, CellTiter-Glo luminescence, 5 h; series mostly up to 76.8 µM. Put shortly:
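Tox21 qHTS format: SBE-bla HEK 293T cells treated with DMSO-dissolved compounds for 5 hr; CellTiter-Glo luminescence after 30 min at room temperature.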
As to `O=Cc1ccccc1C=O`, the Potency result is “inactive”.
With `C=C[Si](OCCOC)(OCCOC)OCCOC`, the Potency result was “inactive”.
In the case of `C=C[C@@]1(C)CC(=O)[C@]2(O)[C@@]3(C)[C@@H](O)CCC(C)(C)[C@@H]3[C@H](O)[C@H](OC(C)=O)[C@@]2(C)O1`, the Potency result is “inactive”.
Take `C[C@]12CC[C@@H]3c4ccc(O)cc4CC[C@H]3[C@@H]1CC[C@@H]2O`: the Potency entry was “inactive”.
Same read-out and setting: next, `OC[C@@H](O)[C@@H](O[C@@H]1O[C@H](CO)[C@H](O)[C@H](O)[C@H]1O)[C@H](O)[C@@H](O)CO`: “inactive”; `NCCN`: “inactive”.
`O=C1OC2(c3ccccc31)c1cc(I)c(O)c(I)c1Oc1c2cc(I)c(O)c1I`: the Potency entry was “inactive”.
For `CC(=O)O[C@]1(C(C)=O)CC[C@H]2[C@@H]3C=C(Cl)C4=CC(=O)CC[C@]4(C)[C@H]3CC[C@@]21C`, the Potency result is “inactive”.
In the case of `O=C(CCCN1CCC(O)(c2ccc(Cl)cc2)CC1)c1ccc(F)cc1`, the Potency result was “inactive”.
Turning to `CCOC(=O)C(C)Oc1ccc(Oc2cnc3cc(Cl)ccc3n2)cc1` (stereo unspecified), the Potency result was “inactive”.
As to `O=C(O)CCCCCCCCCCCC(=O)O`, the Potency result is “inactive”.
In the case of `Cc1ccc(C(C)(C)C)c(O)c1`, the Potency entry was “inactive”.
Regarding `C=C[C@H]1CN2CC[C@H]1C[C@H]2[C@H](O)c1ccnc2ccc(OC)cc12`, the Potency entry was “inactive”.
Consider `C=C[C@H]1CN2CC[C@H]1C[C@@H]2[C@@H](O)c1ccnc2ccc(OC)cc12`, for which the Potency result is “inactive”.
For `CC(C)(C)c1cccc(C(C)(C)C)c1O`, the Potency entry was “inactive”.
Take `CCC/C=C/C=O`: the Potency entry was “inactive”.
Consider `OC[C@H]1O[C@@H]2O[C@H]3[C@H](O)[C@@H](O)[C@@H](O[C@H]4[C@H](O)[C@@H](O)[C@@H](O[C@H]5[C@H](O)[C@@H](O)[C@@H](O[C@H]6[C@H](O)[C@@H](O)[C@@H](O[C@H]7[C@H](O)[C@@H](O)[C@@H](O[C@H]1[C@H](O)[C@H]2O)O[C@@H]7CO)O[C@@H]6CO)O[C@@H]5CO)O[C@@H]4CO)O[C@@H]3CO`, for which the Potency result was “inactive”.
On to `CN(C)CCCN1c2ccccc2Sc2ccc(Cl)cc21`, for which the Potency entry was “inactive”.
Take `Cc1ccc(C)c(O)c1`: the Potency entry was “inactive”.
For the molecule `COC(=O)CC(=O)OC`, the Potency entry was “inactive”.
For the molecule `Nc1ccc(O)c(N)c1`, the Potency result was “inactive”.
Turning to `NCCS(=O)(=O)O`, the Potency entry is “inactive”.
Consider `C[C@]12CC[C@@H]3c4ccc(O)cc4CC[C@H]3[C@@H]1CC[C@H]2O`, for which the Potency result was “inactive”.
For the molecule `c1ccc2ncccc2c1`, the Potency result was “inactive”.
Turning to `O=C(O)c1cc(=O)[nH]c(=O)[nH]1`, the Potency entry is “inactive”.
Turning to `COCCOCCOCCO`, the Potency entry was “inactive”.
Take `CCCCCCCC/C=C\CCCCCCCC(=O)O`: the Potency result is “inactive”.
In the case of `COc1cc([C@H]2Oc3cc([C@H]4Oc5cc(O)cc(O)c5C(=O)[C@@H]4O)ccc3O[C@@H]2CO)ccc1O`, the Potency entry is “inactive”.
In the case of `C=CCCCCCCCCCC`, the Potency result was “inactive”.
Consider `CC/C=C\C/C=C\C/C=C\CCCCCCCC(=O)O`, for which the Potency entry is “inactive”.
Take `CCC(=O)O[C@H]1[C@H](O[C@@H]2[C@@H](C)[C@H](O[C@H]3C[C@@](C)(OC)[C@@H](O)[C@H](C)O3)[C@@H](C)C(=O)O[C@H](CC)[C@@](C)(O)[C@H](O)[C@@H](C)C(=O)[C@H](C)C[C@@]2(C)O)O[C@H](C)C[C@@H]1N(C)C`: the Potency result is “inactive”.
As for `[O-]/[N+](=N\O)c1ccccc1`, the Potency entry is “inactive”.
Take `Cc1cccc(Nc2ccccc2C(=O)O)c1C`: the Potency result is “inactive”.
On to `CC1(C)NC(=O)N(c2ccc([N+](=O)[O-])c(C(F)(F)F)c2)C1=O`, for which the Potency entry was “inactive”.
In the case of `CC(=O)OC(C)C`, the Potency entry was “inactive”.
Take `COC(=O)c1ccc(C)cc1`: the Potency result is “inactive”.
For `CCCCCCCCCCC(CO)CCCCCCCC` (stereo unspecified), the Potency result was “inactive”.
`CC(=O)O[C@]1(C(C)=O)CC[C@H]2[C@@H]3C=C(C)C4=CC(=O)CC[C@]4(C)[C@H]3CC[C@@]21C`: the Potency result was “inactive”.
For `Oc1c(Cl)ccc(Cl)c1Cl`, the Potency result is “inactive”.
